# This is a sample that favours compounds with a hit; in the whole collection about 12% have one here.
# Shiga inhibitor – inhibitors of Shiga toxin in Vero cells; Vero cells, Shiga toxin protein synthesis inhibition reporter; inhibition, % at 38.7 µM; actives 9.2% (n = 290,000); in the data active = inhibition mostly above about 28%, no sharp cut-off; inactive = mostly below about 43%; also: 0% is about no effect
# SARS PLP yeast – SARS-CoV PLP inhibition in yeast. S. cerevisiae expressing SARS-CoV PLpro, growth rescue. Potency, µM (highest dose often 32.9 µM), for inactives: top-dose activity, positive = growth rescue, hits mostly activators. actives 0.19% (n = 330,000). AID 485353; also: potency is read from the fitted curve at half-maximal effect; 0% is about no effect; nearly all actives have a fitted effect of over 55% in size
# CHX counter – affects cycloheximide protein synthesis inhibition readout, counter-screen; cell reporter, cycloheximide protein synthesis inhibition counterscreen; max response, %; actives 12% (n = 300,000); AID 2314; in the data active = max response mostly above about 13%, no sharp cut-off; inactive = mostly below about 14%; also: read at 38.3 µM for the half of the compounds with a filed dose; 0% is about no effect
# NS1 function inh – blocks influenza NS1 protein function. Potency, µM (highest dose often 46.1 µM), for inactives: at the top dose activity, positive = more growth. actives 0.4% (n = 270,000); also: potency is read from the fitted curve at half-maximal effect; actives are rising curves; nearly all actives have a fitted effect of over 50% in size
#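 Growth recovery, yeast-based: influenza A NS1 expressed in S. cerevisiae causes slow growth, and suppressors are detected by OD600. The parent strain without NS1 is used as positive control.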
# Active calls of the source: *; ? = inconclusive; nt = no result given; + = active, no number. Unless noted, calls follow the shape of the full dose curve.
SMILES,Shiga inhibitor,SARS PLP yeast,CHX counter,NS1 function inh
COCC(=O)N1CCN(c2cccc(Cl)c2)CC1,1,1%,5,0%
CCOc1ccc(/C=N/Nc2ccc(Cl)nn2)c(O)c1,58*,-3%,7,4%
Cc1cccnc1NC(=O)c1cc2ccccc2oc1=O,115*,3%,30*,1%
CC(/C=N/NC(=O)c1cccs1)=C\c1ccco1,128*,-11%,58*,nt
COc1ccc([N+](=O)[O-])cc1NC(=O)Cc1noc2ccc(C)cc12,1,-4%,-1,nt
COc1cc(C(=O)Nc2ccc3c(c2)OCCO3)ccc1OC(F)F,66*,-2%,33*,-19%
COc1cccc(NC(=O)CCNS(=O)(=O)c2cccc3nonc23)c1,-5,-2%,-5,-20%
Cc1ccc(OCC(=O)O/N=C(\N)c2ccccn2)cc1C,95*,-1%,51*,-4%
COCCn1c(C)cc(C(=O)COc2cccnc2[N+](=O)[O-])c1C,53*,3%,32*,nt
COc1ccc(C(=O)Nc2cccc(OC(=O)c3ccc(C)c(C)c3)c2)cc1,43*,0%,24*,21%
N#C/C(C(N)=O)=C1/CCc2ccccc2N1,1,-11%,17,-53%
Cc1ccc(C(=O)N/C(=C\c2ccco2)C(=O)N2CC(C)OC(C)C2)cc1C (stereo not drawn),-6,4%,2,20%
CC(=C/C(=O)O)/C=C/c1ccco1,-10,-11%,-3,-14%
C=CCn1c(COc2ccccc2OC)nc2ccccc21,4,-3%,8.4*,-30%
COc1ccc(N2Cc3ccccc3C2=NC(=O)c2ccc(C)cc2)cc1OC,10,0%,15,nt
COc1ccc2nc(NC(=O)Nc3ccccc3)sc2c1,92*,-19%,56*,-3%
O=C(Nc1ccccc1)c1cccc(-c2nnc(-c3ccccc3)o2)c1,-4,9%,17*,1%
O=C(NC(=S)Nc1ccc2c(c1)OCCO2)c1cccc(Br)c1,74*,-11%,74*,25%
Cc1cc2nc(-c3cccnc3SCC(=O)NC3CC3)[nH]c2cc1C,52*,-1%,23*,nt
CCN1C(=O)[C@H]2[C@@H](c3ccc(-c4cc(C(C)=O)cs4)cc3)N3CCCC[C@@]3(C(=O)OC)[C@H]2C1=O,nt,-2%,nt,nt
COc1cccc(OC)c1-c1nn2c(-c3ccco3)nnc2s1,200*,-9%,56*,-97%
COc1ccc2c(=O)c3ccccc3oc2c1,42*,-11%,33*,-39%
CC(C)C(OC(=O)c1ccccc1)c1nccc2ccccc12 (stereo not drawn),86*,-9%,49*,-39%
O=C1CC(c2ccc(F)cc2)CC(O)=C1C1NCCc2ccccc21 (stereo not drawn),25,-10%,19*,9%
Cc1ccc(S(=O)(=O)CCc2ccccn2)cc1,-2,-6%,-2,-3%
SMILES,Shiga inhibitor,SARS PLP yeast,CHX counter,NS1 function inh
CC(C)(C)c1ccc(OC(=O)Nc2ccc(O)c(C(=O)O)c2)cc1,8,-1%,1,-9%
CC1(C)NC(=O)N(CC(=O)N2CCCC(C(F)(F)F)C2)C1=O (stereo not drawn),nt,4%,nt,nt
COc1ccc([N+](=O)[O-])cc1NC(=O)C(C)Sc1nc(-c2ccccc2)cs1 (stereo not drawn),-7,-17%,0,?
CC(=O)Nc1ccc(-c2csc(Nc3ccc(Cl)cn3)n2)cc1,23,-3%,38*,nt
Cc1ccc2nc(NC(=O)C3CCN(S(=O)(=O)c4cc([N+](=O)[O-])ccc4Cl)CC3)sc2c1,+,5%,13*,?
CC(=C/c1ccccc1)/C=N/n1c(C)n[nH]c1=S,47,1%,30*,-70%
COc1ccc(CCNC(=O)CSc2nc3[nH]ncc3c(=O)n2-c2ccc(C)c(Cl)c2)cc1OC,96*,1%,41*,nt
O=C(COC(=O)c1ccncc1)Nc1ccccc1,59,0%,21*,nt
COc1ccc(OCc2nnc(SCC(=O)NC3CCCCC3)o2)cc1,30*,-1%,10,-27%
C[C@]12CC[C@@H]3c4ccc(O)cc4CC[C@H]3[C@@H]1CC[C@H]2O,1,nt,8,nt
CCOc1ccc(/C=C\C(C)=N\O)cc1,97*,-14%,38*,-3%
O=C(COC(=O)/C=C/c1ccc(F)cc1)Nc1nnc(-c2ccccc2)o1,nt,0%,nt,nt
Cc1ccc(C)n1-c1ccc(N2CCOCC2)cc1,71,0%,22*,?
CCN(CC(=O)Nc1ccc(NC(C)=O)cc1)C(=O)c1cccc(S(=O)(=O)N2c3ccccc3CC2C)c1 (stereo not drawn),nt,2%,nt,nt
Cc1ccccc1NN=Nc1nc2c([nH]1)c(=O)n(C)c(=O)n2C,-5,4%,-3,-3%
Cc1ccc(C(=O)N/C(=C/c2cccs2)C(=O)NCc2ccco2)cc1,-2,-19%,7,17%
CC(C)OCCCNC(=O)c1cn(C)c2ccc(S(=O)(=O)N3CCCC3)cc2c1=O,-6,1%,1,-11%
COc1ccc(S(=O)(=O)N(CC(=O)NCc2ccncc2)c2ccc(C)cc2)cc1OC,-9,0%,-2,-3%
CC(=O)c1ccc(N2CCN(C(=O)c3cccs3)C(C)C2)c(F)c1 (stereo not drawn),-11,2%,-2,-9%
CC1=CN2C(=N)/C(=C/c3ccc(Sc4ccc(C)cc4)o3)C(=O)N=C2S1,+,-11%,23*,-17%
Cn1cc(S(=O)(=O)N2CCCC2)cc1C(=O)NCCc1ccccc1,18,0%,11*,1%
O=C(c1cc(F)cc2c1OCOC2)N1CCN(c2ccc(F)cc2)CC1,-1,0%,0,-1%
O=C1C=C(c2cccc(Br)c2)C[C@@H](c2ccc3c(c2)OCO3)C1,nt,-22%,nt,nt
Cn1c(=O)c(=O)n(C)c2cc(S(=O)(=O)N3CCN(c4cccc(C(F)(F)F)c4)CC3)ccc21,-7,3%,-3,2%
CCCC[C@@H]1CCCO[C@@](C(=O)NCC2CC2)(C(F)(F)F)C1,-7,nt,-4,nt
SMILES,Shiga inhibitor,SARS PLP yeast,CHX counter,NS1 function inh
CCOC(=O)Cn1c(-c2cccnc2Cl)nc2cc(Cl)c(Cl)cc21,-2,-17%,-3,5%
CCOC(=O)CNC(=O)CSc1ncnc2c1cnn2-c1ccc(OC)cc1,16,8%,29*,-2%
CSc1nc(C)cc(Nc2ccc(O)c(CN3CCOCC3)c2)n1,nt,nt,nt,3%
CCOC(=O)c1oc2cc(OC(C)=O)ccc2c(=O)c1-c1ccc(OC)c(OC)c1,32,0%,-1,-4%
COc1ccc(-c2oc3ccccc3c2C(=O)OCc2ccccc2)cc1,34*,-3%,31*,15%
Fc1ccc(/C=N/N2CCCCC2)c(F)c1,-6,-3%,4,0%
CCOc1ccc2nc(SCC(=O)c3ccccc3)sc2c1,91*,4%,43*,-1%
CC(C)(CC(=O)O)CC(=O)N1CCN(c2nc3ccc(Cl)cc3s2)CC1,-5,-1%,-1,1%
c1ccc2c(c1)Cn1c-2nc2ccccc21,62*,-24%,32*,-103%
